The whole screen tested about 5,500 compounds, of which about 2,000 (36%) were called active. Not shown: some 18% with an inconclusive outcome. No stated cut-off is given here; in the data, active means normalized growth mostly below about 0.91 (no sharp cut-off); inconclusive means no clear call, values can overlap the other calls; inactive means mostly above about 0.92. The list shows a part of the results.
Assay: chemical genetic growth profiling, strain panel (AID 1159580);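 further: tested at 20 µM; growth read once vehicle control cultures reached saturation at 30 °C; 1 = growth at the plate median or of vehicle wells; lower values mean less growth of the strain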
Conditions: S. cerevisiae deletion strains, growth OD
[1] = locus YAL013W, strain DEP1, active compounds read low
[2] = locus YAL040C, strain CLN3, active compounds read low
[3] = locus YCL061C, strain MRC1 (second series), active compounds read low
[4] = locus YDR150W, strain NUM1, active compounds read low
[5] = locus YDR363W, strain ESC2, active compounds read low
[6] = locus YER002W, strain NOP16, active compounds read low
[7] = locus YGR078C, strain PAC10, active compounds read low
[8] = locus YNL175C, strain NOP13, active compounds read low
[9] = locus YNL197C, strain WHI3, active compounds read low
[10] = locus YNL224C, strain SQS1, active compounds read low
[11] = locus YOR083W, strain WHI5 (second series), active compounds read low

Measured: normalized growth

CC(C)NC[C@H](O)c1ccc(O)c(O)c1
inactive: [1] 1.01 | [2] 0.998 | [3] 1 | [4] 0.99 | [5] 1 | [6] 1 | [7] 1.01 | [8] 1.02 | [9] 1.01 | [10] 1.01 | [11] 1 | locus YPL055C, strain LGE1, active compounds read low 0.97

CC(C)NC[C@@H](O)c1ccc(O)c(O)c1
active: locus YJR075W, strain HOC1, active compounds read low 1.12 [resistant] | locus YMR307W, strain GAS1, active compounds read low 1.1 [resistant]
inactive: [1] 0.974 | [2] 1.03 | [3] 0.996 | [4] 1 | [5] 1 | [6] 0.984 | [7] 0.99 | [8] 0.984 | [9] 0.985 | [10] 0.997 | locus YNL322C, strain KRE1, active compounds read low 1.01 | [11] 1.04 | locus YPL241C, strain CIN2, active compounds read low 0.998

From PubChem BioAssay AID1159580 (chemical genetic matrix, 2015)
